Reference: the supplement of paper PMC8728848
The sample as a whole holds a higher share of the strongest signals than the screen did.

Legend:
Experiment in all cases: glycan array binding signal (z-score within array); higher = stronger binding
Conditions in all cases: glycan notation: IUPAC condensed, linker removed
[1] = target: Fuc(a1-2)Gal(b1-3)GalNAc(b1-4)[Neu5Ac(a2-3)]Gal(b1-4)Glc
Procedure, shortened: (§1)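 The binding signal is a Z-score computed within each array. Data were drawn from 3228 arrays in the Consortium for Functional Glycomics database, restricted to those with a known protein sequence. Scores were averaged over arrays of the same protein sequence at different concentrations or buffers, and over linkers, and negative values can be taken as non-binding.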

[2] = target: Fuc(a1-2)Gal(b1-4)GlcNAc(b1-3)Gal(b1-4)GlcNAc(b1-3)Gal(b1-4)GlcNAc
Procedure, shortened: as §1

[3] = target: Fuc(a1-2)Gal(b1-4)[Fuc(a1-3)]GlcNAc(b1-3)[Neu5Ac(a2-6)Gal(b1-4)GlcNAc(b1-6)]Gal(b1-4)Glc
Procedure, shortened: as §1

Fuc(a1-2)Gal6S(b1-4)Glc = target: Fuc(a1-2)Gal6S(b1-4)Glc
Procedure, shortened: as §1

[4] = target: Fuc(a1-2)Gal6S(b1-4)Glc6S
Procedure, shortened: as §1

[5] = target: Fuc(a1-2)[Gal(a1-3)]Gal(b1-4)GlcNAc(b1-2)Man(a1-3)[Fuc(a1-2)[Gal(a1-3)]Gal(b1-4)GlcNAc(b1-2)Man(a1-6)]Man(b1-4)GlcNAc(b1-4)GlcNAc
Procedure, shortened: as §1

[6] = target: Fuc(a1-2)[Gal(a1-3)]Gal(b1-4)GlcNAc(b1-2)Man(a1-3)[Fuc(a1-2)[Gal(a1-3)]Gal(b1-4)GlcNAc(b1-2)Man(a1-6)]Man(b1-4)GlcNAc(b1-4)[Fuc(a1-6)]GlcNAc
Procedure, shortened: as §1

[7] = target: Fuc(a1-2)[GalNAc(a1-3)]Gal(b1-3)GlcNAc
Procedure, shortened: as §1

[8] = target: Fuc(a1-3)[Gal(b1-4)]GlcNAc(b1-6)GalNAc
Procedure, shortened: as §1

Gal(a1-3)Gal = target: Gal(a1-3)Gal
Procedure, shortened: as §1

[9] = target: Gal(a1-3)[Gal(a1-4)]Gal(b1-4)GlcNAc
Procedure, shortened: as §1

Gal(b1-3)GalNAc = target: Gal(b1-3)GalNAc
Procedure, shortened: as §1

[10] = target: Gal(b1-3)GlcNAc(b1-6)GalNAc
Procedure, shortened: as §1

[11] = target: Gal(b1-3)GlcNAc(b1-6)[Gal(b1-3)]GalNAc
Procedure, shortened: as §1

[12] = target: Gal(b1-3)[GlcNAc(b1-6)]GalNAc
Procedure, shortened: as §1

[13] = target: Gal(b1-3)[Neu5Ac(a2-6)]GalNAc
Procedure, shortened: as §1

[14] = target: Gal(b1-4)GlcNAc(b1-2)Man(a1-6)[Man(a1-3)]Man(b1-4)GlcNAc(b1-4)GlcNAc
Procedure, shortened: as §1

[15] = target: Gal(b1-4)GlcNAc(b1-2)[Gal(b1-4)GlcNAc(b1-4)]Man(a1-3)[GlcNAc(b1-4)][Gal(b1-4)GlcNAc(b1-2)Man(a1-6)]Man(b1-4)GlcNAc(b1-4)GlcNAc
Procedure, shortened: as §1

[16] = target: Gal(b1-4)GlcNAc(b1-2)[Gal(b1-4)GlcNAc(b1-6)]Man(a1-6)[GlcNAc(b1-4)][Gal(b1-4)GlcNAc(b1-2)Man(a1-3)]Man(b1-4)GlcNAc(b1-4)GlcNAc
Procedure, shortened: as §1

[17] = target: Gal(b1-4)GlcNAc(b1-3)Gal(b1-4)GlcNAc(b1-2)Man(a1-3)[Gal(b1-4)GlcNAc(b1-3)Gal(b1-4)GlcNAc(b1-2)Man(a1-6)]Man(b1-4)GlcNAc(b1-4)GlcNAc
Procedure, shortened: as §1

[18] = target: Gal(b1-4)GlcNAc(b1-3)Gal(b1-4)GlcNAc(b1-6)[Gal(b1-3)]GalNAc
Procedure, shortened: as §1

[19] = target: Gal(b1-4)GlcNAc(b1-6)[Gal(b1-3)]GalNAc
Procedure, shortened: as §1

Gal3S(b1-3)GlcNAc = target: Gal3S(b1-3)GlcNAc
Procedure, shortened: as §1

GlcA(b1-3)Gal = target: GlcA(b1-3)Gal
Procedure, shortened: as §1

[20] = target: GlcNAc(b1-2)[GlcNAc(b1-4)]Man(a1-3)[GlcNAc(b1-4)][GlcNAc(b1-2)[GlcNAc(b1-6)]Man(a1-6)]Man(b1-4)GlcNAc(b1-4)[Fuc(a1-6)]GlcNAc
Procedure, shortened: as §1

[21] = target: GlcNAc(b1-3)Gal(b1-4)GlcNAc(b1-6)[Gal(b1-3)]GalNAc
Procedure, shortened: as §1

[22] = target: GlcNAc(b1-6)Gal(b1-4)GlcNAc
Procedure, shortened: as §1

Kdn(a2-3)Gal(b1-3)GalNAc = target: Kdn(a2-3)Gal(b1-3)GalNAc
Procedure, shortened: as §1

[23] = target: Neu5Ac(a2-3)Gal(b1-3)GalNAc6S
Procedure, shortened: as §1

[24] = target: Neu5Ac(a2-3)Gal(b1-4)GlcNAc(b1-3)Gal(b1-4)GlcNAc(b1-6)[Gal(b1-3)]GalNAc
Procedure, shortened: as §1

[25] = target: Neu5Ac(a2-3)Gal(b1-4)GlcNAc(b1-6)[Gal(b1-3)]GalNAc
Procedure, shortened: as §1

[26] = target: Neu5Ac(a2-3)Gal(b1-4)[Fuc(a1-3)]GlcNAc(b1-3)Gal(b1-4)GlcNAc
Procedure, shortened: as §1

[27] = target: Neu5Ac(a2-6)Gal(b1-4)GlcNAc(b1-2)[Neu5Ac(a2-6)Gal(b1-4)GlcNAc(b1-4)]Man(a1-3)[GlcNAc(b1-4)][Neu5Ac(a2-6)Gal(b1-4)GlcNAc(b1-2)[Neu5Ac(a2-6)Gal(b1-4)GlcNAc(b1-6)]Man(a1-6)]Man(b1-4)GlcNAc(b1-4)GlcNAc
Procedure, shortened: as §1

[28] = target: Neu5Ac(a2-6)Gal(b1-4)GlcNAc(b1-3)Gal(b1-4)GlcNAc(b1-3)Gal(b1-4)GlcNAc
Procedure, shortened: as §1

[29] = target: Neu5Ac(a2-6)Gal(b1-4)GlcNAc(b1-3)Gal(b1-4)GlcNAc(b1-6)[Gal(b1-3)]GalNAc
Procedure, shortened: as §1

[30] = target: Neu5Ac(a2-6)Gal(b1-4)GlcNAc(b1-6)[Gal(b1-3)]GalNAc
Procedure, shortened: as §1

[31] = target: Neu5Ac(a2-6)GalNAc(b1-4)GlcNAc
Procedure, shortened: as §1

[32] = target: Neu5Ac(a2-8)Neu5Ac(a2-8)Neu5Ac(a2-3)[GalNAc(b1-4)]Gal(b1-4)Glc
Procedure, shortened: as §1

[33] = target: Neu5Gc(b2-6)Gal(b1-4)GlcNAc
Procedure, shortened: as §1

B1: Fm1D (Escherichia coli) (protein)
chain: FSCNVDGGSSIGAGTTSVYVNLDPVIQPGQNLVVDLSQHISCWNDYGGWYDTDHINLVQGSAFAGSLQSYKGSLYWNNVTYPFPLTTNTNVLDIGDKTPMPLPLKLYITPVGAAGGVVIKAGEVIARIHMYKIATLGSGNPRNFTWNIISNNSVVMPTHHHHHH
[1]
  glycan array binding signal (z-score): -0.146
[2]
  glycan array binding signal (z-score): -0.144
[3]
  glycan array binding signal (z-score): -0.143
Fuc(a1-2)Gal6S(b1-4)Glc
  glycan array binding signal (z-score): -0.149
[4]
  glycan array binding signal (z-score): -0.14
[5]
  glycan array binding signal (z-score): -0.142
[6]
  glycan array binding signal (z-score): -0.143
[7]
  glycan array binding signal (z-score): -0.146
[8]
  glycan array binding signal (z-score): -0.139
Gal(a1-3)Gal
  glycan array binding signal (z-score): -0.142
[9]
  glycan array binding signal (z-score): -0.125
Gal(b1-3)GalNAc
  glycan array binding signal (z-score): 2.2
[10]
  glycan array binding signal (z-score): -0.12
[11]
  glycan array binding signal (z-score): 3.7
[12]
  glycan array binding signal (z-score): 4.94
[13]
  glycan array binding signal (z-score): 3.04
[14]
  glycan array binding signal (z-score): -0.144
[15]
  glycan array binding signal (z-score): -0.147
[16]
  glycan array binding signal (z-score): -0.151
[17]
  glycan array binding signal (z-score): -0.138
[18]
  glycan array binding signal (z-score): 3.82
[19]
  glycan array binding signal (z-score): 10.7
Gal3S(b1-3)GlcNAc
  glycan array binding signal (z-score): -0.132
GlcA(b1-3)Gal
  glycan array binding signal (z-score): -0.143
[20]
  glycan array binding signal (z-score): -0.144
[21]
  glycan array binding signal (z-score): 4.57
[22]
  glycan array binding signal (z-score): -0.134
Kdn(a2-3)Gal(b1-3)GalNAc
  glycan array binding signal (z-score): -0.14
[23]
  glycan array binding signal (z-score): -0.141
[24]
  glycan array binding signal (z-score): 1.11
[25]
  glycan array binding signal (z-score): 5.29
[26]
  glycan array binding signal (z-score): -0.14
[27]
  glycan array binding signal (z-score): -0.142
[28]
  glycan array binding signal (z-score): -0.146
[29]
  glycan array binding signal (z-score): 11.5
[30]
  glycan array binding signal (z-score): 3.09
[31]
  glycan array binding signal (z-score): -0.144
[32]
  glycan array binding signal (z-score): -0.152
[33]
  glycan array binding signal (z-score): -0.143
